# This is part of a sample that, as a whole, favours compounds with a hit. Of some 83,000 tested, about 20% had one in any assay.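 For each line, cells grew in 96-well plates with the test compound present at a single concentration for 48 hours.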 The source made the active and inactive calls. Rule for the calls: active = growth percent below 10; inactive = the rest.
# Test system: MALME-3M melanoma
# Assay: NCI-60 one-dose screen, 48 h (100 = growth as untreated, 0 = no growth, -100 = all killed)
# Settings: 10 µM
row,Structure (SMILES),growth
1,CCc1ccc(-c2ccc(-n3nc(C)c4c(N)nc(Cc5ccccc5)nc43)cc2)cc1,106% (inactive)
2,O=[N+]([O-])c1ccc2ncccc2c1Cl,69% (inactive)
3,Cc1ccc(-n2nnnc2N)c(C)c1,119% (inactive)
4,Oc1ccc(-c2[nH]c3ccccc3c2-c2nc3ccccc3o2)cc1,65% (inactive)
5,CCc1ccc(C2=NN(c3ccc(S(C)(=O)=O)cc3)C(=O)CC2)cc1,38.8% (inactive)
6,COc1ccc(-c2nn(-c3cccc(Cl)c3)cc2-c2c(C#N)c(=O)n3[nH]c(-c4ccc(C)cc4)nc3c2C#N)cc1,21.4% (inactive)
7,O=C1c2ccccc2C(=O)c2c1ccc(C(Br)Br)c2[N+](=O)[O-],-17.5% (active)
8,CCOC(=O)CC(S(=O)(=O)c1ccccc1)S(=O)(=O)c1ccccc1,39.8% (inactive)
9,CC(=O)Nc1ccc(S(=O)(=O)c2ccnc3cc(Cl)ccc23)cc1,66.5% (inactive)
10,O=C(Nc1cc([N+](=O)[O-])c2[nH]c(=O)c3ccccc3c2c1)C(F)(F)F,83.7% (inactive)
11,COc1cc2c(cc1NC(=O)C(F)(F)F)-c1ccc(NC(=O)C(F)(F)F)cc1C2,83.7% (inactive)
12,COc1ccc(/C(C#N)=C/c2cccc(OC)c2OC)cc1,73.2% (inactive)
13,C/C(=C/CCC(C)[C@@H]1CC[C@]2(C)C3=C(CC[C@@]12C)[C@@]1(C)CCC(=O)C(C)(C)[C@@H]1CC3)C(=O)O (stereo not given in full),-88.9% (active)
14,N#CC1=CC2CN(Cc3ccccc3)C1C1C(=O)N(c3ccccc3)C(=O)C21 (stereo not given),111% (inactive)
15,COC(=O)C1OC1c1cc([N+](=O)[O-])ccc1OC (stereo not given),102% (inactive)
16,O=c1cn[nH]c2ccc(Br)cc12,114% (inactive)
17,COc1cc(CNC(=O)C2CSC3(C)c4ccccc4C(=O)N23)cc(OC)c1OC (stereo not given),109% (inactive)
18,O=C1/C=C/[C@@H](O)[C@@H]2C[C@@H](O)C[C@H]2/C=C/CCC[C@H](C(F)(F)F)O1,-10.9% (active)
19,O=C1CCn2c1c(O)c1ccccc1c2=O,124% (inactive)
20,COc1ccc(/C(=N\N)C(=O)c2ccccc2)cc1 (tested in a mixture with another compound),106% (inactive)

row,Structure (SMILES),growth
1,O=C(CCl)Nc1ccc(Cc2ccc(NC(=O)CCl)cc2)cc1,-67.5% (active)
2,CCOC(=O)C1=CSC2=NC3=C(CCC/C3=C\c3cc(OC)c(OC)c(OC)c3)C(c3cc(OC)c(OC)c(OC)c3)N12 (stereo not given),74.6% (inactive)
3,C=CCSC(CC)(CC)C(=O)NC,115% (inactive)
4,CCN(CCCNc1cc2c(c(N)c1S(=O)(=O)O)C(=O)c1ccccc1C2=O)c1ccccc1,97% (inactive)
5,Cc1ccc(S(=O)(=O)N/N=C2\CCCc3ccccc32)cc1,105% (inactive)
6,COc1cc(-c2nn(-c3cccc(NC(=O)CCNc4ccc(N5CCOCC5)cc4)c3)cc2-c2ccncc2)ccc1Cl,21.9% (inactive)
7,COc1cc2c(cc1NC(=O)C(Cl)Cl)-c1ccc(NC(=O)C(Cl)Cl)cc1C2,115% (inactive)
8,OCC1OC2C(NC(=S)N2c2ccccc2)C(O)C1O (stereo not given),131% (inactive)
9,Cc1cc(O)ccc1C1=NN(c2ccc(S(C)(=O)=O)cc2)C(=O)CC1,52.7% (inactive)
10,Cc1c(Cl)cccc1NC(=O)CN1CCOCC1,92.6% (inactive)
11,O=C1c2ccccc2C(=O)c2c1ccc(C(Br)Br)c2Cl,-70.9% (active)
12,CC[C@@H](C(=O)[C@@H](C)[C@@H](O)[C@H](C)[C@@H]1O[C@@H]([C@@H](CC)C(=O)N(CC)CC)CC[C@@H]1C)C1O[C@]2(C=CC(=O)[C@]3(CC[C@@](C)([C@H]4CC[C@](O)(CC)[C@H](C)O4)O3)O2)[C@H](C)C[C@@H]1C (stereo not given in full),-27.3% (active)
13,COc1cc(C(=O)n2nc(-c3cc(OC)c(OC)c(OC)c3)nc2N)cc(OC)c1OC,103% (inactive)
14,COc1ccc(C(=O)N2C=Cc3ccccc3C2C#N)cc1 (stereo not given),100% (inactive)
15,COc1ccc(-c2nn(-c3cccc(Cl)c3)cc2-c2cc(-c3ccccc3)[nH]c(=O)c2C#N)cc1,24.7% (inactive)
16,CCOC(=O)C1C(C(=O)OCC)C2C(=O)C3C(C(=O)OCC)C(C(=O)OCC)C3C(=O)C12 (stereo not given),106% (inactive)
17,CC1=CC2C(C(O)CC3(C)C2CC(C)C32OCOC23COCO3)C2(C)C/C(=C/O)C(=O)C=C12 (stereo not given),15.5% (inactive)
18,CCN(CC)CCOc1cccc2c1C(=O)c1ccccc1C2=O,115% (inactive)
19,Cc1c2cnccc2c(C)c2c1oc1ccccc12,62.7% (inactive)
20,O=C(Nc1ccc(NS(=O)(=O)c2ccc(F)cc2)cc1)C12CC3CC(CC(C3)C1)C2,87.1% (inactive)

# Test system: MDA-MB-231 breast
# Assay: as above
# Settings: 10 µM
row,Structure (SMILES),growth
1,CCc1ccc(-c2ccc(-n3nc(C)c4c(N)nc(Cc5ccccc5)nc43)cc2)cc1,38.2% (inactive)
2,O=[N+]([O-])c1ccc2ncccc2c1Cl,21.2% (inactive)
3,Cc1ccc(-n2nnnc2N)c(C)c1,110% (inactive)
4,Oc1ccc(-c2[nH]c3ccccc3c2-c2nc3ccccc3o2)cc1,48.7% (inactive)
5,CCc1ccc(C2=NN(c3ccc(S(C)(=O)=O)cc3)C(=O)CC2)cc1,55.5% (inactive)
6,COc1ccc(-c2nn(-c3cccc(Cl)c3)cc2-c2c(C#N)c(=O)n3[nH]c(-c4ccc(C)cc4)nc3c2C#N)cc1,-2.7% (active)
7,O=C1c2ccccc2C(=O)c2c1ccc(C(Br)Br)c2[N+](=O)[O-],-21.4% (active)
8,CCOC(=O)CC(S(=O)(=O)c1ccccc1)S(=O)(=O)c1ccccc1,109% (inactive)
9,CC(=O)Nc1ccc(S(=O)(=O)c2ccnc3cc(Cl)ccc23)cc1,88.3% (inactive)
10,O=C(Nc1cc([N+](=O)[O-])c2[nH]c(=O)c3ccccc3c2c1)C(F)(F)F,88.6% (inactive)
11,COc1cc2c(cc1NC(=O)C(F)(F)F)-c1ccc(NC(=O)C(F)(F)F)cc1C2,91.1% (inactive)
12,COc1ccc(/C(C#N)=C/c2cccc(OC)c2OC)cc1,83.3% (inactive)
13,C/C(=C/CCC(C)[C@@H]1CC[C@]2(C)C3=C(CC[C@@]12C)[C@@]1(C)CCC(=O)C(C)(C)[C@@H]1CC3)C(=O)O (stereo not given in full),-76.8% (active)
14,N#CC1=CC2CN(Cc3ccccc3)C1C1C(=O)N(c3ccccc3)C(=O)C21 (stereo not given),106% (inactive)
15,COC(=O)C1OC1c1cc([N+](=O)[O-])ccc1OC (stereo not given),123% (inactive)
16,O=c1cn[nH]c2ccc(Br)cc12,116% (inactive)
17,COc1cc(CNC(=O)C2CSC3(C)c4ccccc4C(=O)N23)cc(OC)c1OC (stereo not given),98.3% (inactive)
18,O=C1/C=C/[C@@H](O)[C@@H]2C[C@@H](O)C[C@H]2/C=C/CCC[C@H](C(F)(F)F)O1,-31.8% (active)
19,O=C1CCn2c1c(O)c1ccccc1c2=O,115% (inactive)
20,COc1ccc(/C(=N\N)C(=O)c2ccccc2)cc1 (tested in a mixture with another compound),102% (inactive)

row,Structure (SMILES),growth
1,O=C(CCl)Nc1ccc(Cc2ccc(NC(=O)CCl)cc2)cc1,-15.8% (active)
2,CCOC(=O)C1=CSC2=NC3=C(CCC/C3=C\c3cc(OC)c(OC)c(OC)c3)C(c3cc(OC)c(OC)c(OC)c3)N12 (stereo not given),74.2% (inactive)
3,C=CCSC(CC)(CC)C(=O)NC,114% (inactive)
4,CCN(CCCNc1cc2c(c(N)c1S(=O)(=O)O)C(=O)c1ccccc1C2=O)c1ccccc1,88.9% (inactive)
5,Cc1ccc(S(=O)(=O)N/N=C2\CCCc3ccccc32)cc1,108% (inactive)
6,COc1cc(-c2nn(-c3cccc(NC(=O)CCNc4ccc(N5CCOCC5)cc4)c3)cc2-c2ccncc2)ccc1Cl,-9.17% (active)
7,COc1cc2c(cc1NC(=O)C(Cl)Cl)-c1ccc(NC(=O)C(Cl)Cl)cc1C2,-18% (active)
8,OCC1OC2C(NC(=S)N2c2ccccc2)C(O)C1O (stereo not given),99.8% (inactive)
9,Cc1cc(O)ccc1C1=NN(c2ccc(S(C)(=O)=O)cc2)C(=O)CC1,74.8% (inactive)
10,Cc1c(Cl)cccc1NC(=O)CN1CCOCC1,106% (inactive)
11,O=C1c2ccccc2C(=O)c2c1ccc(C(Br)Br)c2Cl,-41.9% (active)
12,CC[C@@H](C(=O)[C@@H](C)[C@@H](O)[C@H](C)[C@@H]1O[C@@H]([C@@H](CC)C(=O)N(CC)CC)CC[C@@H]1C)C1O[C@]2(C=CC(=O)[C@]3(CC[C@@](C)([C@H]4CC[C@](O)(CC)[C@H](C)O4)O3)O2)[C@H](C)C[C@@H]1C (stereo not given in full),25.8% (inactive)
13,COc1cc(C(=O)n2nc(-c3cc(OC)c(OC)c(OC)c3)nc2N)cc(OC)c1OC,108% (inactive)
14,COc1ccc(C(=O)N2C=Cc3ccccc3C2C#N)cc1 (stereo not given),86.9% (inactive)
15,COc1ccc(-c2nn(-c3cccc(Cl)c3)cc2-c2cc(-c3ccccc3)[nH]c(=O)c2C#N)cc1,-8.6% (active)
16,CCOC(=O)C1C(C(=O)OCC)C2C(=O)C3C(C(=O)OCC)C(C(=O)OCC)C3C(=O)C12 (stereo not given),110% (inactive)
17,CC1=CC2C(C(O)CC3(C)C2CC(C)C32OCOC23COCO3)C2(C)C/C(=C/O)C(=O)C=C12 (stereo not given),18% (inactive)
18,CCN(CC)CCOc1cccc2c1C(=O)c1ccccc1C2=O,85.7% (inactive)
19,Cc1c2cnccc2c(C)c2c1oc1ccccc12,111% (inactive)
20,O=C(Nc1ccc(NS(=O)(=O)c2ccc(F)cc2)cc1)C12CC3CC(CC(C3)C1)C2,96.2% (inactive)

# Reference: PubChem BioAssay (NCI)
